The record followed here is the supplement of paper PMC9135407.

The test system of this test is primary human hepatic stellate cells (donor 1). Briefly: scaled lipid accumulation score (0 = DMSO-like, 1 = nortriptyline-like); higher = stronger HSC inactivation (lipid re-accumulation), active = hit call of the paper. To be noted: 48 h.
Setting [1] is: library stock concentration: 80 uM.
Where [2] appears, read: library stock concentration: 400 uM.
[3] abbreviates: library stock concentration: 2 mM.
Setting [4] is: library stock concentration: 10 mM.
Setting [5] is: library stock concentration: 1 mM.
Where [6] appears, read: library stock concentration: 3.33 mM.

The structures appear in SMILES notation. “And” between values parts separate entries of the source, which are not always exact repeats. Equal entries are not always repeated. Structures can show the parent of a compound that is named as a salt. Hit rate of the full screen: of about 5,800 compounds, about 620 (11%) showed activity. Shown is part of a subset that was picked to be rich in actives. Unmarked numbers belong to inactive results.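 How the source made its calls: active = score above a cut-off or among the top three wells of a plate; in these data no inactive exceeds 0.85.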

Consider `COCC(=O)NC/C=C/c1ccc2ncnc(Nc3ccc(Oc4ccc(C)nc4)c(C)c3)c2c1` [listing 1 of 2 here], for which the “scaled lipid accumulation score” value by setting is: under setting [1], no more than 0; under setting [2], ≤ 0 and ≤ -0.005; under setting [3], ≤ 0 and ≤ -0.005; under setting [4], 0.108.
For `COCC(=O)NC/C=C/c1ccc2ncnc(Nc3ccc(Oc4ccc(C)nc4)c(C)c3)c2c1` [listing 2 of 2 here], the “scaled lipid accumulation score” value under setting [4] was 1.46 (active).
With `COc1ccc(Nc2ncnc3ccc(OC)cc23)cc1` [MPMQ hydrochloride], the “scaled lipid accumulation score” value under setting [4] was 0.051.
Same read-out and setting: to `NC1=NCCN1CC(=O)O` [Cyclocreatine] belongs no more than 0.
As to `CCCCCCCCCCCCCCCC(=O)NCCS(=O)(=O)O` [N-Palmitoyl Taurine], the “scaled lipid accumulation score” value under setting [5] was no more than 0.
Take `CCCS(=O)(=O)Nc1ccc(F)c(C(=O)c2c[nH]c3ncc(Cl)cc23)c1F` [listing 1 of 2 here]: the “scaled lipid accumulation score” value runs as follows: under setting [1], no more than 0; under setting [2], ≤ 0 and 0.028; under setting [3], ≤ 0 and 0.042; under setting [6], no more than 0; under setting [4], no more than 0.
In the case of `CCCS(=O)(=O)Nc1ccc(F)c(C(=O)c2c[nH]c3ncc(Cl)cc23)c1F` [listing 2 of 2 here], under setting [4], the “scaled lipid accumulation score” value is 1.16 (active).
Turning to `CCCS(=O)(=O)Nc1ccc(F)c(C(=O)c2c[nH]c3ncc(-c4ccc(Cl)cc4)cc23)c1F` [Vemurafenib (PLX4032, RG7204)], the “scaled lipid accumulation score” value under setting [6] was no more than 0 and the “scaled lipid accumulation score” value under setting [4] is no more than 0.
For the compound `Cc1noc(-c2ccc(CSCCC(=O)O)cc2)c1NC(=O)OC(C)c1ccccc1Cl` (configuration not stated), the “scaled lipid accumulation score” value under setting [6] is 0.003 and the “scaled lipid accumulation score” value under setting [4] is no more than 0.
In the case of `CCCCCCCOC(=O)Cc1c(C)n(C(=O)c2ccc(Cl)cc2)c2ccc(OC)cc12` [Indomethacin heptyl ester], the “scaled lipid accumulation score” value under setting [5] was 0.015.
Regarding `CS(=O)(=O)c1ccc([C@H](O)[C@@H](COC(=O)CN)NC(=O)C(Cl)Cl)cc1` [Thiamphenicol glycinate], the “scaled lipid accumulation score” value (library stock concentration: 4.8 mM) is 0.01.
On to `O=C(O)Cn1nnc(-c2cc(N3CCC(Oc4cc(F)ccc4Br)CC3)no2)n1`, for which the “scaled lipid accumulation score” value was no more than 0 under setting [6] and no more than 0 under setting [4].
Regarding `CCCCC[C@H](O)/C=C/[C@@H]1[C@@H](C/C=C\CCCC(=O)N(CC)CC)[C@@H](O)C[C@H]1O` [Prostaglandin F2.alpha. diethyl amide], the “scaled lipid accumulation score” value under setting [5] was no more than 0.
For the compound `CCc1cccc(N(C)C(=N)Nc2cccc3ccccc23)c1.Cl`, the “scaled lipid accumulation score” value under setting [4] is 0.912 (active).
The same measure, in the same setting: to `CC1CCC(C(C)C)C(O)C1` (stereo not drawn) [Menthol(-)] belongs no more than -0.027.
Same read-out and setting: next, `CC1(C)CC(=O)C(C2C3=C(CC(C)(C)CC3=O)Oc3ccccc32)C(=O)C1` (configuration not stated): no more than -0.002.
Consider `CCCCCC1OC1C/C=C\C/C=C\C/C=C\CCCC(=O)O` (configuration not stated), for which the “scaled lipid accumulation score” value (library stock concentration: 100 uM) is no more than -0.021.
Take `CC(=O)c1cnc2ccc(-c3cc(Cl)c(O)c(Cl)c3)nc2c1N[C@H]1CC[C@H](CN(C)C)CC1.Cl`: the “scaled lipid accumulation score” value under setting [4] is 0.872 (active).
In the case of `CC(=O)c1cnc2ccc(-c3cc(Cl)c(O)c(Cl)c3)nc2c1N[C@H]1CC[C@H](CN(C)C)CC1`, the “scaled lipid accumulation score” value was 0.258 under setting [1], 0.847 under setting [2] and 0.765 under setting [3].
On to `CCN(CC)CCNC(C(=O)OCCC(C)C)c1ccccc1` (configuration not stated), for which, under setting [4], the “scaled lipid accumulation score” value was 0.521.
In the case of `Cc1ccc(C(=O)NCCCCCC(=O)Nc2ccccc2N)cc1`, the “scaled lipid accumulation score” value by setting is: under setting [6], no more than -0.009; under setting [4], 0.662.
As for `c1ccc2c3c([nH]c2c1)C1C2CCC(C4CCCNC42)N1CC3` (configuration not stated) [Nitrarine dihydrochloride], the “scaled lipid accumulation score” value was no more than 0.
In the case of `C[C@H](CS)C(=O)N1CCC[C@H]1C(=O)O`, the “scaled lipid accumulation score” value under setting [4] is no more than 0.
As to `C[C@H](CS)C(=O)N1CCC[C@H]1C(=O)O` [Captopril], the “scaled lipid accumulation score” value was 0.036. For the same compound, the “scaled lipid accumulation score” value under setting [6] is no more than 0. Further, the “scaled lipid accumulation score” value (library stock concentration: 9.2 mM) is ≤ -0.006 and ≤ 0. Besides, the “scaled lipid accumulation score” value under setting [4] was no more than 0.
Consider `CCOC(=O)[C@H](CCc1ccccc1)N[C@@H](C)C(=O)N1CCC[C@H]1C(=O)O` [Enalapril], for which the “scaled lipid accumulation score” value (library stock concentration: 5.3 mM) was no more than 0.
Regarding `CCCNC(=O)[C@H]1O[C@@H]1C(=O)N[C@H](C(=O)N1CCC[C@H]1C(=O)OC)C(C)CC` (some centres not stated), where the note is “library stock concentration: 12.6 mM”, the “scaled lipid accumulation score” value is 0.868 (active).
Consider `CCOC(=O)[C@H](CCc1ccccc1)N[C@@H](C)C(=O)N1CCC[C@H]1C(=O)O` [Enalapril maleate], for which the “scaled lipid accumulation score” value was no more than 0. Also, under setting [4], the “scaled lipid accumulation score” value was no more than 0.
Regarding `CCOC(=O)[C@H](CCc1ccccc1)N[C@@H](C)C(=O)N1CCC[C@H]1C(=O)O` [Enalapril Maleate], the “scaled lipid accumulation score” value was 0.026 under setting [6] and no more than 0 under setting [4].
Turning to `CCOC(=O)[C@H](CCc1ccccc1)N[C@@H](C)C(=O)N1CCC[C@H]1C(=O)O`, the “scaled lipid accumulation score” value under setting [4] is no more than 0.
For the compound `O=C(O)/C(=C\c1c(C(=O)O)[nH]c2cc(Cl)cc(Cl)c12)c1ccccc1`, under setting [4], the “scaled lipid accumulation score” value was 0.017.
For `N[C@H](C(=O)O)[C@H](Cc1ccccc1)C(=O)O` [L-Beta-threo-benzyl-aspartate], under setting [4], the “scaled lipid accumulation score” value was no more than 0.
Regarding `CC(C)NC[C@H](O)COc1cccc2ccccc12` [(S)-propranolol hydrochloride], the “scaled lipid accumulation score” value was 0.444.
Take `CC(C)NCC(O)COc1cccc2ccccc12` (configuration not stated) [Propranolol HCl]: the “scaled lipid accumulation score” value under setting [6] was no more than 0 and the “scaled lipid accumulation score” value under setting [4] was 0.555.
